Among the data in ChEMBL document CHEMBL4513216, “Probing the Open Global Health Chemical Diversity Library for Multistage-Active Starting Points for Next-Generation Antimalarials” (ACS Infect Dis, 2020) are INHIBITION values, retold here.

Molecules are shown by their SMILES. Among all 69,000 compounds or so, about 8,600 (12%) showed an effect of 50% or more. What follows is part of a selection rich in strong results, with near analogues and random picks from the rest.

In this experiment the test system is Plasmodium berghei. In words: Screen against P. berghei liver stage (PbLuc), transformed with Luciferase, at 10uM. In kind it is functional, HepG2. Particulars: tested at 10 uM.
For the compound `O=C([C@H]1CN(Cc2ccoc2)C[C@H]2OCC[C@@H]12)N1CCCCO1`, the INHIBITION was 39.4%.

`O=C1O[C@@H]2CN(Cc3cc4ccccc4o3)C[C@@H]2N1Cc1ccccn1`: the INHIBITION is 55%.

On to `CCc1nnsc1C(=O)N1CCOC(c2nc(C(C)C)n[nH]2)C1` (configuration not stated), for which the INHIBITION stood at -2.61%.

For the compound `CCc1nc(CN2CCCN(C(=O)c3cccn3C)CC2)cs1`, the INHIBITION came to -69.6%.

With `COc1ccc(CNC(C)c2cnc3cc(C)nn3c2C)cc1` (configuration not stated), the INHIBITION is on record as 28.4%.

As to `CCc1cc(NC2CCN(CC(N)=O)CC2)nc(N2CCCCC2)n1`, the INHIBITION worked out at 51.5%.

Regarding `c1cncc(CN2CCc3ncnc(NCCc4c[nH]cn4)c3CC2)c1`, the INHIBITION is reported as 38.3%.

With `Nc1nc(CN2CCOC(Cn3cccn3)C2)nc2ccccc12` (configuration not stated), the INHIBITION worked out at 1.75%.

For the compound `COCC(=O)N1CCCn2c(CN3CCOCC3)nnc2C1`, the INHIBITION was found to be -2.46%.

Turning to `COCc1nc(C(=O)N2CCCC2c2ccc(OC)cc2)cs1` (configuration not stated), the INHIBITION amounted to 46.2%.

For the compound `CN(C)C(=O)N1CCC2(CCCN(CCOc3ccccc3)C2)C1` (configuration not stated), the INHIBITION is recorded as -44.2%.

For the compound `c1cncc(CN2CCO[C@@H]3CN(Cc4ccoc4)CC[C@@H]3C2)c1`, the INHIBITION is 50.9%.

With `CC1CCCN(Cc2ccc(CNC(=O)NCc3ccon3)cc2)C1` (configuration not stated), the INHIBITION is reported as -18.6%.

For the compound `O=C(CN1CCCCC1Cn1cncn1)NCCc1ccc(F)cc1` (configuration not stated), the INHIBITION turned out to be 43.4%.

As for `COc1cc(N2CC[C@@H](O)[C@@H]2Cc2ccncc2)ncn1`, the INHIBITION came out at 43.9%.

For the compound `O=C(c1ccco1)N1CCC12CCN(c1ncc(F)cn1)CC2`, the INHIBITION is reported as 58%.

For the compound `CCOCCN1CCN(Cc2cccc(C(=O)N(C)C)c2)CC1C` (configuration not stated), the INHIBITION turned out to be -9.37%.

For the compound `CC(=O)Nc1ccc(C(=O)N2CCSCC2c2ccc(C)o2)cc1` (configuration not stated), the INHIBITION is -14.3%.

With `Cn1cc(N2CC3(COCCN(Cc4ccsc4)C3)OCC2=O)cn1` (configuration not stated), the INHIBITION was 18.2%.

With `O=C(NCc1cccs1)[C@]12COC[C@H]1CN(c1ncccn1)C2`, the INHIBITION is given as 2.41%.

In the case of `CCOc1ccnc(N2CCN(C(=O)c3cccnc3)CC2)n1`, the INHIBITION came to 15.5%.

As for `COc1cc(C)c(CN2CCC3(CC2)[C@H](O)C[C@@H]3OCCN)cc1C`, the INHIBITION was found to be 23.3%.

In the case of `OCc1cc2ccccc2nc1NCC1CC1`, the INHIBITION was 59.1%.

Consider `CC1=C(C(=O)N(C)Cc2noc3c2CCCC3)C(C)NC(=O)N1` (configuration not stated), for which the INHIBITION worked out at 11.8%.

With `COCC(NC(=O)c1cc(C)n(C)n1)c1cccc(C(F)(F)F)c1` (configuration not stated), the INHIBITION was -0.532%.

Consider `CCc1nc2ccccc2c(=O)n1CC1(O)CCN(CC(=O)OC)CC1`, for which the INHIBITION was determined as 13.5%.

Consider `CN(CCS(C)(=O)=O)C1CCCN(Cc2noc(C3CC3)n2)C1` (configuration not stated), for which the INHIBITION stood at 47.3%.

As for `O=C(O)CN1CCC(F)(F)C2(CCN(c3ccccc3)C2)C1` (configuration not stated), the INHIBITION stood at 53.9%.

Take `CN(C)C(=O)CC1CC2(CCN(Cc3ccco3)CC2)c2ccccc21` (configuration not stated): the INHIBITION was 75%.

Turning to `CC(C)N(C)C[C@H]1OC[C@@H]2CCN(Cc3cccc(C#N)c3)C[C@@H]21`, the INHIBITION turned out to be 23.3%.

On to `Cc1cc(C)nc(N2CCC(CNC(=O)c3cnccn3)CC2)n1`, for which the INHIBITION amounted to -51.4%.

Turning to `NC1CCN(c2nccn3c(=O)[nH]nc23)CC1`, the INHIBITION was 48.2%.

Take `COc1ccc(C(=O)NCC2CCCN(C3CCOCC3)C2)c(O)c1` (configuration not stated): the INHIBITION is 57.4%.

Turning to `CC(C1CCN(Cc2cnn(C)c2C2CC2)CC1)N1CCCC1` (configuration not stated), the INHIBITION was 40.9%.

In the case of `CC(C)CCN1CCc2[nH]nc(C(=O)N3CCCC3C)c2C1` (configuration not stated), the INHIBITION was 2.58%.

For the compound `COc1ccc(-n2nc(C)c(C(C)=O)c2C)cc1C(N)=O`, the INHIBITION amounted to -17.5%.

As for `COCCCNC(=O)Cc1cc(-c2ccccc2)on1`, the INHIBITION is -34.3%.

In the case of `COC[C@@]12CC[C@@H](N3CCOCC3)C[C@H]1CCN(c1ncccn1)C2`, the INHIBITION is given as 53.5%.

Take `CS(=O)(=O)NC[C@H]1OC[C@@H]2CCN(Cc3ccc(F)cc3)C[C@@H]21`: the INHIBITION was -16.2%.

As for `COC1COC2(CCN(Cc3ccccc3F)CC2)C1` (configuration not stated), the INHIBITION turned out to be 3.25%.

For `COCc1noc(CC2CN(c3ncnc4sc(C)c(C)c34)CCO2)n1` (configuration not stated), the INHIBITION was -12.5%.

In the case of `CNS(=O)(=O)c1ccc(CN2CCN3CCNC(=O)C3C2)cc1` (configuration not stated), the INHIBITION turned out to be 49.9%.

Take `Cc1nc(C2CCCN2C(=O)Cc2cccc(F)c2)nc(O)c1C` (configuration not stated): the INHIBITION amounted to 11.1%.

For the compound `Cc1nn(C)c(C)c1CC(=O)N1CCCC(n2cccn2)C1` (configuration not stated), the INHIBITION was determined as 7.13%.

Regarding `c1ccc2sc(N3CCN(c4ncnc5c4CCC5)CC3)nc2c1`, the INHIBITION came to 79.9%.

For the compound `N[C@@H](Cc1c[nH]cn1)C(=O)N1CCC(Oc2ccc(F)cc2)CC1`, the INHIBITION worked out at 42.8%.

Consider `Cc1nc(-c2ccsc2)ccc1C(=O)NCCC1CCCO1` (configuration not stated), for which the INHIBITION is reported as 52.7%.

For the compound `O=C(NCc1nnc2n1C(C(=O)NC1CC1)CC2)c1ccc(Cl)cc1Cl` (configuration not stated), the INHIBITION came to 44.9%.

As for `CS(=O)(=O)N1CCCC(Cc2ccnc(Nc3ccccn3)c2)C1` (configuration not stated), the INHIBITION is 12.7%.

`O=C1CCCN1Cc1ccc(C(=O)N2CCCC2c2cccs2)cc1` (configuration not stated): the INHIBITION came to 4.52%.

With `c1ccc(-c2nc(CN3CCOC(Cn4cccn4)C3)cs2)cc1` (configuration not stated), the INHIBITION came out at -6.04%.

On to `OCCNC1CSCCc2ccccc21` (configuration not stated), for which the INHIBITION stood at -56.6%.
